Results: article PMC7862700, “An all-to-all approach to the identification of sequence-specific readers for epigenetic DNA modifications on cytosine”

Legend:
Assay in all cases: DAPPL (digital affinity profiling via proximity ligation, sequencing); 10 mM Tris-HCl pH 7.5, 50 mM NaCl, 1 mM DTT, 4% glycerol, room temperature, 30 min; GST-TFs on glutathione beads, 16-mer random dsDNA library, 0.1% formaldehyde crosslink after washing; high values mean tight binding
FLI1 = molecular target: T1, FLI1 (Homo sapiens, UniProt Q01543 1-452); settings: protein: recombinant; tags: N-terminal GST; dsDNA, one strand shown
T1 sequence: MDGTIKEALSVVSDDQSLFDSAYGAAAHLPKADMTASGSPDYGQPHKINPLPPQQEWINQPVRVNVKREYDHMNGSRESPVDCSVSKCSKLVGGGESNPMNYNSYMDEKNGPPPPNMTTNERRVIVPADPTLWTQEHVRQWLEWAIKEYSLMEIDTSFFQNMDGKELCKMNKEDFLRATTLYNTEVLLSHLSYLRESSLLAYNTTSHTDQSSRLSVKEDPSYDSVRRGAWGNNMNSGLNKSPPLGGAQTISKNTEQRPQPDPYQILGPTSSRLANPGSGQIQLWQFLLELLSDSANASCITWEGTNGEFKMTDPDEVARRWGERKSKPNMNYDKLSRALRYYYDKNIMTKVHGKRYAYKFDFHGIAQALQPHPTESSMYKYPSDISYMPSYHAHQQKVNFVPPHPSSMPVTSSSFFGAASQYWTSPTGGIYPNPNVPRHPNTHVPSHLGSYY
How it was run: (§1)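 Human transcription factors fused to GST were expressed in yeast, captured on glutathione beads, given DNA barcodes and pooled with a GST-only negative control. Pools were incubated with 200 nmole of a 16-mer random double-stranded DNA library in Tris/NaCl/DTT/glycerol buffer at room temperature for 30 min. They were then washed, crosslinked with 0.1% formaldehyde, proximity-ligated (BsaI/T4 ligase, 1 h, 37 °C), PCR-amplified and sequenced on an Illumina NextSeq500. Binding signal is each 6-mer's read frequency for a factor divided by its frequency for the GST control.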

ELK1 = molecular target: T2, ELK1 (Homo sapiens, UniProt P19419 1-428); settings: protein: recombinant; tags: N-terminal GST; dsDNA, one strand shown
T2 sequence: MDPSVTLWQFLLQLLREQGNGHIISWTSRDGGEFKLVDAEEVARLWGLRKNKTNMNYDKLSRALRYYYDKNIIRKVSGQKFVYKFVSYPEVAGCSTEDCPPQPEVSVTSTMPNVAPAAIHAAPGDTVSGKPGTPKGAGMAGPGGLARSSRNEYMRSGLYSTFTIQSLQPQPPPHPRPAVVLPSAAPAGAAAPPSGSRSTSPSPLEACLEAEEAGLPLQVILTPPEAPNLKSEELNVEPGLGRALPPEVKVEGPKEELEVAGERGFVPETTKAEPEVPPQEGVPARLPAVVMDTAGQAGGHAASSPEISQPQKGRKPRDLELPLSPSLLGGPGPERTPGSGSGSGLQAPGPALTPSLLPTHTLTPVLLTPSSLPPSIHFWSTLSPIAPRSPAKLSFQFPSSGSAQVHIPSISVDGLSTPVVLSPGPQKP
How it was run: as §1

GABPA = molecular target: T3, GABPA (Homo sapiens, UniProt Q06546 1-454); settings: protein: recombinant; tags: N-terminal GST; dsDNA, one strand shown
T3 sequence: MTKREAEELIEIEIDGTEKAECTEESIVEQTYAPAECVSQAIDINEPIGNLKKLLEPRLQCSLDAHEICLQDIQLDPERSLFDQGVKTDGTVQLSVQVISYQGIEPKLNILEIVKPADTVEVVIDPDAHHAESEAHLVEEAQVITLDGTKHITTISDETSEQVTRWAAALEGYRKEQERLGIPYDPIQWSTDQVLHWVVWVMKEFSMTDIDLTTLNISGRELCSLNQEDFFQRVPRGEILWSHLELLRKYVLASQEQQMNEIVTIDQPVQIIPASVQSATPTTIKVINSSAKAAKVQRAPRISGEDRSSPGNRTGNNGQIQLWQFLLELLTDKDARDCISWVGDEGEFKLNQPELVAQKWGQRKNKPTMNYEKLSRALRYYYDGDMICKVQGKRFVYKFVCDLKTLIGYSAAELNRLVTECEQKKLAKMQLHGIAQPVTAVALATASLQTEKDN
How it was run: as §1

ERG = molecular target: T4, ERG (Homo sapiens, UniProt P11308 1-479); settings: protein: recombinant; tags: N-terminal GST; dsDNA, one strand shown
T4 sequence: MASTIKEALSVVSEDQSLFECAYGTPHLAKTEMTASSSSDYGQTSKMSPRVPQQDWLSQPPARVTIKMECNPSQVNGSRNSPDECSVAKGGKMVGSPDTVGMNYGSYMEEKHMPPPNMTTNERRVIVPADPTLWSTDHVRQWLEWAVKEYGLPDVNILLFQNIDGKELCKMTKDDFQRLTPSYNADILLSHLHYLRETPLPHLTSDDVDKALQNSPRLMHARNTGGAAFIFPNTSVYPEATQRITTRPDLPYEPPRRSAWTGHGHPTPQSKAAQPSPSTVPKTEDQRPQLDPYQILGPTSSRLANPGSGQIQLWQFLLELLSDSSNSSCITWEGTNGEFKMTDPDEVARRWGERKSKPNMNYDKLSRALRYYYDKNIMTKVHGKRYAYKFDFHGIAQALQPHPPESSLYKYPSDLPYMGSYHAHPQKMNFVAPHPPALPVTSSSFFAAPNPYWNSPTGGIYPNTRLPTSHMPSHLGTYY
How it was run: as §1

ELF1 = ELF1 (Homo sapiens, UniProt P32519 1-619); settings: protein: recombinant; tags: N-terminal GST; dsDNA, one strand shown
How it was run: as §1

EHF = molecular target: T5, EHF (Homo sapiens, UniProt Q9NZC4 1-300); settings: protein: recombinant; tags: N-terminal GST; dsDNA, one strand shown
T5 sequence: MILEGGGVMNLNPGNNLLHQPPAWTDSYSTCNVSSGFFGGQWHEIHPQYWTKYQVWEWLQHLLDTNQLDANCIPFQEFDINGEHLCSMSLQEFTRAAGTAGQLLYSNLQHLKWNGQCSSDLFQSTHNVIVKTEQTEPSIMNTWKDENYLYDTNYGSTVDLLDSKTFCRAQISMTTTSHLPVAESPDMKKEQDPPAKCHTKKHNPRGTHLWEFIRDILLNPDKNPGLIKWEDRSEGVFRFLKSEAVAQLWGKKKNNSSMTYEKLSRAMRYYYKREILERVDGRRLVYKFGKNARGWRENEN
How it was run: as §1

SPI1 = SPI1 (Homo sapiens, UniProt P17947 1-270); settings: protein: recombinant; tags: N-terminal GST; dsDNA, one strand shown
How it was run: as §1

SPIB = SPIB (Homo sapiens, UniProt Q01892 1-262); settings: protein: recombinant; tags: N-terminal GST; dsDNA, one strand shown
How it was run: as §1

ELK3 = molecular target: T6, ELK3 (Homo sapiens, UniProt P41970 1-407); settings: protein: recombinant; tags: N-terminal GST; dsDNA, one strand shown
T6 sequence: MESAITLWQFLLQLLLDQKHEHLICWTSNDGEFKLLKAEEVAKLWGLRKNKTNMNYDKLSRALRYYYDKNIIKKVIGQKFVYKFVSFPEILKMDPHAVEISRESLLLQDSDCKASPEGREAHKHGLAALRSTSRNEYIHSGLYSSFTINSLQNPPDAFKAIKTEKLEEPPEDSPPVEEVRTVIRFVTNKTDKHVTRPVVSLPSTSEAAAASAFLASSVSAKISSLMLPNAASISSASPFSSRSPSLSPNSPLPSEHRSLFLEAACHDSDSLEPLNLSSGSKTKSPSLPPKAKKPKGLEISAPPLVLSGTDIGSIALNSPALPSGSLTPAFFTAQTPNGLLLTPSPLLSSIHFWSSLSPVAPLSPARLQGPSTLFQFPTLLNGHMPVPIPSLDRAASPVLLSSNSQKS
How it was run: as §1

FEV = molecular target: T7, FEV (Homo sapiens, UniProt Q99581 1-238); settings: protein: recombinant; tags: N-terminal GST; dsDNA, one strand shown
T7 sequence: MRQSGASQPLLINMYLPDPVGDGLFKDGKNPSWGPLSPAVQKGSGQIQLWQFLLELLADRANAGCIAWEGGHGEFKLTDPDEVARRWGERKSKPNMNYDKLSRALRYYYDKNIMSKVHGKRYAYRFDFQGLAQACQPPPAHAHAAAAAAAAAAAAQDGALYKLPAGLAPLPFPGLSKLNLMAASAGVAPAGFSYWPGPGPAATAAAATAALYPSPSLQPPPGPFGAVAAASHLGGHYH
How it was run: as §1

ETV5 = ETV5 (Homo sapiens, UniProt P41161 1-510); settings: protein: recombinant; tags: N-terminal GST; dsDNA, one strand shown
How it was run: as §1

HSF1 = HSF1 (Homo sapiens, UniProt Q00613 1-529); settings: protein: recombinant; tags: N-terminal GST; chain copies: 3; dsDNA, one strand shown
How it was run: as §1

SPIC = molecular target: T8, SPIC (Homo sapiens, UniProt Q8N5J4 1-248); settings: protein: recombinant; tags: N-terminal GST; dsDNA, one strand shown
T8 sequence: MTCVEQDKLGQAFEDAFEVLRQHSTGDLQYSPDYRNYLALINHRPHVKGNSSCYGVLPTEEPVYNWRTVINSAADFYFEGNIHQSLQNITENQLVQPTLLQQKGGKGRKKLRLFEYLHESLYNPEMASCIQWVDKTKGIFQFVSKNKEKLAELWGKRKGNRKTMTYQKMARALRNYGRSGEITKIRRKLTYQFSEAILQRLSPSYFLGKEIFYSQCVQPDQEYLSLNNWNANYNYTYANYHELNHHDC
How it was run: as §1

ELF4 = ELF4 (Homo sapiens, UniProt Q99607 1-663); settings: protein: recombinant; tags: N-terminal GST; dsDNA, one strand shown
How it was run: as §1

ELK4 = molecular target: T9, ELK4 (Homo sapiens, UniProt P28324-2 1-405); settings: protein: recombinant; tags: N-terminal GST; dsDNA, one strand shown
T9 sequence: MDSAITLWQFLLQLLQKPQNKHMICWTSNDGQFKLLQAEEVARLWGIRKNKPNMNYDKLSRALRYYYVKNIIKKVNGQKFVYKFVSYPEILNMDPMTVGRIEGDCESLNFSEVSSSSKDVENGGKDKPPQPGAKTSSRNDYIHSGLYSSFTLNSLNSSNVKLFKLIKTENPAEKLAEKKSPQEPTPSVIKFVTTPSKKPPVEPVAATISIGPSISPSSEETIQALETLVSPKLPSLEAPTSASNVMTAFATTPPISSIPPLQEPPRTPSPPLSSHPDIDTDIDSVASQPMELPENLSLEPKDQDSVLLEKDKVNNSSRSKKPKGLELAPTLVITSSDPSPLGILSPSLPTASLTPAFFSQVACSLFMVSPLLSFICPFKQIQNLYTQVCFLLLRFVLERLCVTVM
How it was run: as §1

ETV2 = molecular target: T10, ETV2 (Homo sapiens, UniProt O00321 1-342); settings: protein: recombinant; tags: N-terminal GST; dsDNA, one strand shown
T10 sequence: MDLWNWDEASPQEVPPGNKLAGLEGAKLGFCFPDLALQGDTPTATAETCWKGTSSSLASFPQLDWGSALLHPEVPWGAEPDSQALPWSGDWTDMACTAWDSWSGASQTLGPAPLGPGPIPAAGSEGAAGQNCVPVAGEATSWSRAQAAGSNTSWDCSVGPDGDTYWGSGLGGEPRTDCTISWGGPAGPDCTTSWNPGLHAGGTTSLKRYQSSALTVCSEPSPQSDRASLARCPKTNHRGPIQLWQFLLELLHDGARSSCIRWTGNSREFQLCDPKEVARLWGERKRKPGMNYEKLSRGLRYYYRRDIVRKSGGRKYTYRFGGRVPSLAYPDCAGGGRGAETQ
How it was run: as §1

ELF3 = molecular target: T11, ELF3 (Homo sapiens, UniProt P78545 1-371); settings: protein: recombinant; tags: N-terminal GST; dsDNA, one strand shown
T11 sequence: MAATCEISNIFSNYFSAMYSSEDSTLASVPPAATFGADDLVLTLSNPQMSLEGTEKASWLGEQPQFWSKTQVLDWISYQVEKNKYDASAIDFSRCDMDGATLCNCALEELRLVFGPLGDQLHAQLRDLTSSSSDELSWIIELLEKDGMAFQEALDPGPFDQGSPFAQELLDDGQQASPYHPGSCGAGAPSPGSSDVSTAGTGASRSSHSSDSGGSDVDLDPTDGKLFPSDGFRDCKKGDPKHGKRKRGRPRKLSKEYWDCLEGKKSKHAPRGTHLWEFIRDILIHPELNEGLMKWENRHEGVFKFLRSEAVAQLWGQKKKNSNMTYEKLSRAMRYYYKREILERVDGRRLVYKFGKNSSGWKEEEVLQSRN
How it was run: as §1

CRX = CRX (Homo sapiens, UniProt O43186 1-299); settings: protein: recombinant; tags: N-terminal GST; dsDNA, one strand shown
How it was run: as §1

ETV1 = ETV1 (Homo sapiens, UniProt P50549 1-477); settings: protein: recombinant; tags: N-terminal GST; dsDNA, one strand shown
How it was run: as §1

Sequence of SPIB (Q01892 whole entry): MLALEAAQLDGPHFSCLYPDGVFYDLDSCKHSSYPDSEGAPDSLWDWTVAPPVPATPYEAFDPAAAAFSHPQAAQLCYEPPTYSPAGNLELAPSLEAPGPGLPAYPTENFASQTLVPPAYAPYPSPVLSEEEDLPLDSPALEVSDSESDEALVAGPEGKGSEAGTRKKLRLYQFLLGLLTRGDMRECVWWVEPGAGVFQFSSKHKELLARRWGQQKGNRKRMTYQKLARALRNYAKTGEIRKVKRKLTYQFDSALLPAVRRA
Sequence of HSF1 (Q00613 whole entry): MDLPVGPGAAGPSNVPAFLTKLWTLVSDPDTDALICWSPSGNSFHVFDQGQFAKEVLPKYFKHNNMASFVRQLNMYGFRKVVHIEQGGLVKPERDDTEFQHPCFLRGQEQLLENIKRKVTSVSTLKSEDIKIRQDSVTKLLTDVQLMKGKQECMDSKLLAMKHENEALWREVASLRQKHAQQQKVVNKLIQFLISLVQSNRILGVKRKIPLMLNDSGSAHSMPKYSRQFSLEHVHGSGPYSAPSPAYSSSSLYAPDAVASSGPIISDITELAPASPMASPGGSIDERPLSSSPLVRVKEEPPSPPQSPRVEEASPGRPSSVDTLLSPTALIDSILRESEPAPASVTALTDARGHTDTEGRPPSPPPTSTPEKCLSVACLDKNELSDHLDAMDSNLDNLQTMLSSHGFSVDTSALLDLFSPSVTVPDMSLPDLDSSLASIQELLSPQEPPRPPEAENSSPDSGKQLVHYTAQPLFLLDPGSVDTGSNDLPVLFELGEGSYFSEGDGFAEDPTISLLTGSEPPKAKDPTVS
Sequence of ELF1 (P32519 whole entry): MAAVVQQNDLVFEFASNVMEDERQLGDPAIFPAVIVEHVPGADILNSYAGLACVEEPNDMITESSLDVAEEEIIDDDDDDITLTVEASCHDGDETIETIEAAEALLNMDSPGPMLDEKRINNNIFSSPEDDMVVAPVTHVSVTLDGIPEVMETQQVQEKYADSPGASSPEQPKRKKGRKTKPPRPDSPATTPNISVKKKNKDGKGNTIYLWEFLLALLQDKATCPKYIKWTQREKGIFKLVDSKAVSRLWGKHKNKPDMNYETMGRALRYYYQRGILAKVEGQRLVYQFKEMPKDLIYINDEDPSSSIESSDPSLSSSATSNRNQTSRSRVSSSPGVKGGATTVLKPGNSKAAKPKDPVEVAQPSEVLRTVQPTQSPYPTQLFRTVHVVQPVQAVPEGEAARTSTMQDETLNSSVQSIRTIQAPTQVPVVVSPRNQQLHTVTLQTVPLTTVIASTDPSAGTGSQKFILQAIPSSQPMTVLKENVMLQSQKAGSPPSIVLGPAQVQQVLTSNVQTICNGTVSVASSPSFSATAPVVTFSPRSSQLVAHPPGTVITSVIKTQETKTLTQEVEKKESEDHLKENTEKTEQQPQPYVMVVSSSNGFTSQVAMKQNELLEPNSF
Sequence of ETV1 (P50549 whole entry): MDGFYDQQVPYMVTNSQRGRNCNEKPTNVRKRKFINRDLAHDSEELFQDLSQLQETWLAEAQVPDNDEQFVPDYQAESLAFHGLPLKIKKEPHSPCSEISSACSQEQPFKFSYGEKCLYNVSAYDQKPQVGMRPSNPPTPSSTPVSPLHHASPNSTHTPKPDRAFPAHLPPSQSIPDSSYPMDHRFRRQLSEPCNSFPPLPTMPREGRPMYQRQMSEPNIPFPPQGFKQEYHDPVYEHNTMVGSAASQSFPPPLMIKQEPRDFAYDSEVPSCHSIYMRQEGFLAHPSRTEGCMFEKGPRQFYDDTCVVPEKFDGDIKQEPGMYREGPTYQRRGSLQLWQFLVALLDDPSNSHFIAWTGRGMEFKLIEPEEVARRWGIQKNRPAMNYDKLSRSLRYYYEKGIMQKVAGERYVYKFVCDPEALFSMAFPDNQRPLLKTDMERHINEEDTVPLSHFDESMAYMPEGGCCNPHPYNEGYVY
Sequence of ETV5 (P41161 whole entry): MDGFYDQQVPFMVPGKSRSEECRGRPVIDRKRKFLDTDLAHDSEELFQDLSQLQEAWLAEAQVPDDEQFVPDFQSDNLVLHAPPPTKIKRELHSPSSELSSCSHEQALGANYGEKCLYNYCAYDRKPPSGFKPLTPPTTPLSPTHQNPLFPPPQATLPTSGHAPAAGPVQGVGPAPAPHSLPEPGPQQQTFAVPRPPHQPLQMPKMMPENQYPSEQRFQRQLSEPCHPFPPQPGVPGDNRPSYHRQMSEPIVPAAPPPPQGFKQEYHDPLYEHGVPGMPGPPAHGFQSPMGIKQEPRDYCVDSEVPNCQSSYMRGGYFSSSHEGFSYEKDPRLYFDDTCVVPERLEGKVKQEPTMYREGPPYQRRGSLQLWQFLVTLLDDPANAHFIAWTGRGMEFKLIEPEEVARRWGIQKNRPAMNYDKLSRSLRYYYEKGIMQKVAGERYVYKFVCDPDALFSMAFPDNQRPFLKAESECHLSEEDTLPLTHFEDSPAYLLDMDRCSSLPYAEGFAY
Sequence of CRX (O43186 whole entry): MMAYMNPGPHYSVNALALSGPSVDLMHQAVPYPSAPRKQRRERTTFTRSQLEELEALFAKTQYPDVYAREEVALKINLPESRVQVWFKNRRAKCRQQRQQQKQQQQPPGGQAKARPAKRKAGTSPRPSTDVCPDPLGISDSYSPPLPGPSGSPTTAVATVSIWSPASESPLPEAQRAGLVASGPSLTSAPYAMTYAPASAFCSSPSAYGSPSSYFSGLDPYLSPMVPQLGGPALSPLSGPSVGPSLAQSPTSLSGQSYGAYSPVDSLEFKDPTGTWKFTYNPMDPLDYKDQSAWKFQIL
Sequence of ELF4 (Q99607 whole entry): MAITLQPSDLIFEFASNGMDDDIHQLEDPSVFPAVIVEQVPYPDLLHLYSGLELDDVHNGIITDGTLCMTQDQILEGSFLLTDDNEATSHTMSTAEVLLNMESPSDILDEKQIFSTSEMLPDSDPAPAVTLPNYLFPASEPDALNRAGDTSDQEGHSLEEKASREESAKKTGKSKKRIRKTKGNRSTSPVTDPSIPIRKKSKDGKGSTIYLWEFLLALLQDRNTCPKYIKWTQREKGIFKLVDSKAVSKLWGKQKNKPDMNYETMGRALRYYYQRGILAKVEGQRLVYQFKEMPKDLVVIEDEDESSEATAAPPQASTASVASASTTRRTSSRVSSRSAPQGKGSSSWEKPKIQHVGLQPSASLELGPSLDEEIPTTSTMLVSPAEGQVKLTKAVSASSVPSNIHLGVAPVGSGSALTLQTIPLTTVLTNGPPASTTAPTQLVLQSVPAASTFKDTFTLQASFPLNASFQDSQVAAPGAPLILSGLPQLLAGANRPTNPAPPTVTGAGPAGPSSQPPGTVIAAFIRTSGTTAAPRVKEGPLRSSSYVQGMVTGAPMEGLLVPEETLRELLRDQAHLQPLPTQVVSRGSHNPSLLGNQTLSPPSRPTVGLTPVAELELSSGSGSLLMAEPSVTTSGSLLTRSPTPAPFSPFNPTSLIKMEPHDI

AACAAA
binding signal (FLI1): 1.18 fold enrichment (6-mer frequency, TF over GST control) | binding signal (ELK1): 1.16 fold enrichment (6-mer frequency, TF over GST control) | binding signal (GABPA): 1.1 fold enrichment (6-mer frequency, TF over GST control) | binding signal (ERG): 1.18 fold enrichment (6-mer frequency, TF over GST control) | binding signal (ELF1): 1.14 fold enrichment (6-mer frequency, TF over GST control) | binding signal (EHF): 1.17 fold enrichment (6-mer frequency, TF over GST control) | binding signal (SPI1): 1.16 fold enrichment (6-mer frequency, TF over GST control) | binding signal (SPIB): 1.15 fold enrichment (6-mer frequency, TF over GST control) | binding signal (ELK3): 1.27 fold enrichment (6-mer frequency, TF over GST control) | binding signal (FEV): 1.2 fold enrichment (6-mer frequency, TF over GST control) | binding signal (ETV5): 1.11 fold enrichment (6-mer frequency, TF over GST control) | binding signal (HSF1): 1.18 fold enrichment (6-mer frequency, TF over GST control) | binding signal (SPIC): 1.14 fold enrichment (6-mer frequency, TF over GST control) | binding signal (ELF4): 1.16 fold enrichment (6-mer frequency, TF over GST control) | binding signal (ELK4): 1.17 fold enrichment (6-mer frequency, TF over GST control) | binding signal (ETV2): 1.26 fold enrichment (6-mer frequency, TF over GST control) | binding signal (ELF3): 1.21 fold enrichment (6-mer frequency, TF over GST control) | binding signal (CRX): 1.14 fold enrichment (6-mer frequency, TF over GST control) | binding signal (ETV1): 1.19 fold enrichment (6-mer frequency, TF over GST control)
